The campaign covered roughly 5,500 compounds. About 2,000 (36%) were called active. Another 18% or so got no clear call; they are omitted. No stated cut-off is given here; in the data, active means normalized growth mostly below about 0.91 (no sharp cut-off); inconclusive means no clear call, values can overlap the other calls; inactive means mostly above about 0.92. The list shows a part of the results.
Experiment: chemical genetic growth profiling, strain panel (AID 1159580);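 further: tested at 20 µM; growth read once vehicle control cultures reached saturation at 30 °C; 1 = growth at the plate median or of vehicle wells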
Conditions: S. cerevisiae deletion strains, growth OD
[1] = locus YDL101C, strain DUN1, stronger effect = lower value
[2] = locus YHR030C, strain SLT2, stronger effect = lower value
[3] = locus YAR019C, strain CDC15, stronger effect = lower value
[4] = locus YBL105C, strain PKC1, stronger effect = lower value
[5] = locus YBR135W, strain CKS1, stronger effect = lower value
[6] = locus YBR136W, strain MEC1, stronger effect = lower value
[7] = locus YBR160W, strain CDC28, stronger effect = lower value
[8] = locus YDL017W, strain CDC7, stronger effect = lower value
[9] = locus YDL028C, strain MPS1, stronger effect = lower value
[10] = locus YDL108W, strain KIN28, stronger effect = lower value
[11] = locus YDL132W, strain cdc53, stronger effect = lower value
[12] = locus YDL214C, strain PRR2, stronger effect = lower value
[13] = locus YDR052C, strain DBF4, stronger effect = lower value
[14] = locus YDR054C, strain cdc34, stronger effect = lower value
[15] = locus YDR226W, strain ADK1, stronger effect = lower value
[16] = locus YDR477W, strain SNF1, stronger effect = lower value
[17] = locus YER123W, strain YCK3, stronger effect = lower value
[18] = locus YER133W, strain GLC7, stronger effect = lower value
[19] = locus YFL009W, strain cdc4, stronger effect = lower value
[20] = locus YFL029C, strain CAK1, stronger effect = lower value
[21] = locus YFR003C, strain YPI1, stronger effect = lower value
[22] = locus YFR019W, strain FAB1, stronger effect = lower value
[23] = locus YFR028C, strain CDC14, stronger effect = lower value
[24] = locus YGR040W, strain KSS1, stronger effect = lower value
[25] = locus YGR052W, strain FMP48, stronger effect = lower value
[26] = locus YGR092W, strain DBF2, stronger effect = lower value
[27] = locus YHR079C, strain IRE1, stronger effect = lower value
[28] = locus YHR082C, strain KSP1, stronger effect = lower value
[29] = locus YHR205W, strain SCH9, stronger effect = lower value
[30] = locus YIL147C, strain SLN1, stronger effect = lower value
[31] = locus YJL095W, strain BCK1, stronger effect = lower value
[32] = locus YJL128C, strain PBS2, stronger effect = lower value
[33] = locus YJL157C, strain FAR1, stronger effect = lower value
[34] = locus YJR016C, strain ILV3, stronger effect = lower value
[35] = locus YJR066W, strain TOR1 (second series), stronger effect = lower value
[36] = locus YJR066W, strain TOR1, stronger effect = lower value
[37] = locus YKL048C, strain ELM1, stronger effect = lower value
[38] = locus YKL067W, strain YNK1, stronger effect = lower value
[39] = locus YKL101W, strain HSL1, stronger effect = lower value
[40] = locus YKL193C, strain SDS22, stronger effect = lower value
[41] = locus YKL203C, strain TOR2, stronger effect = lower value
[42] = locus YLR113W, strain HOG1, stronger effect = lower value
[43] = locus YLR133W, strain CKI1, stronger effect = lower value
[44] = locus YLR403W, strain SFP1, stronger effect = lower value
[45] = locus YML070W, strain DAK1, stronger effect = lower value
[46] = locus YMR001C, strain CDC5, stronger effect = lower value
[47] = locus YMR205C, strain PFK2 (second series), stronger effect = lower value
[48] = locus YMR277W, strain FCP1, stronger effect = lower value
[49] = locus YNL006W, strain LST8, stronger effect = lower value
[50] = locus YNL020C, strain ARK1, stronger effect = lower value
[51] = locus YNL161W, strain CBK1, stronger effect = lower value
[52] = locus YNL183C, strain NPR1, stronger effect = lower value
[53] = locus YNL207W, strain RIO2, stronger effect = lower value
[54] = locus YNL222W, strain SSU72, stronger effect = lower value
[55] = locus YNL307C, strain MCK1 (second series), stronger effect = lower value
[56] = locus YOL078W, strain AVO1, stronger effect = lower value
[57] = locus YOL136C, strain PFK27, stronger effect = lower value
[58] = locus YOR061W, strain CKA2, stronger effect = lower value
[59] = locus YOR119C, strain RIO1, stronger effect = lower value
[60] = locus YOR231W, strain MKK1, stronger effect = lower value
[61] = locus YOR329C, strain SCD5, stronger effect = lower value
[62] = locus YPL031C, strain PHO85, stronger effect = lower value
[63] = locus YPL153C, strain RAD53, stronger effect = lower value
[64] = locus YPL209C, strain IPL1, stronger effect = lower value
[65] = locus YPL256C, strain CLN2, stronger effect = lower value
[66] = locus YPR025C, strain CCL1, stronger effect = lower value
[67] = locus YPR106W, strain ISR1, stronger effect = lower value
[68] = locus YPR111W, strain DBF20, stronger effect = lower value
[69] = strain NNK1, stronger effect = lower value
[70] = strain TSCII, stronger effect = lower value

Measured: normalized growth

O=C(NNC(=S)Nc1ccc(F)cc1)c1ccccc1Cl
inactive: locus YAL013W, strain DEP1, stronger effect = lower value 0.987 | locus YBR229C, strain ROT2, stronger effect = lower value 1 | locus YCL061C, strain MRC1, stronger effect = lower value 1 | [1] 1.04 | locus YDL134C, strain PPH21, stronger effect = lower value 0.976 | locus YDR150W, strain NUM1, stronger effect = lower value 0.987 | locus YEL061C, strain CIN8, stronger effect = lower value 0.958 | locus YGR078C, strain PAC10, stronger effect = lower value 0.972 | locus YGR229C, strain SMI1, stronger effect = lower value 0.97 | [2] 0.948 | locus YHR087W, strain rtc3, stronger effect = lower value 0.977 | locus YJR043C, strain POL32, stronger effect = lower value 1.01 | locus YJR075W, strain HOC1, stronger effect = lower value 1.01 | locus YKL190W, strain CNB1, stronger effect = lower value 0.966 | locus YLR039C, strain RIC1, stronger effect = lower value 0.933 | locus YLR058C, strain SHM2 (second series), stronger effect = lower value 0.98 | locus YLR085C, strain ARP6, stronger effect = lower value 0.897 | locus YLR262C, strain YPT6, stronger effect = lower value 0.963 | locus YML094W, strain GIM5, stronger effect = lower value 0.96 | locus YMR219W, strain ESC1, stronger effect = lower value 1.01 | locus YMR263W, strain SAP30, stronger effect = lower value 0.977 | locus YNL128W, strain TEP1, stronger effect = lower value 0.971 | locus YNL153C, strain GIM3, stronger effect = lower value 1.01 | locus YNL298W, strain CLA4 (second series), stronger effect = lower value 0.923 | locus YNL322C, strain KRE1, stronger effect = lower value 0.997 | locus YNR030W, strain Alg12, stronger effect = lower value 0.94 | locus YPL055C, strain LGE1, stronger effect = lower value 0.921 | locus YPL241C, strain CIN2, stronger effect = lower value 1.01 | locus YPR135W, strain CTF4, stronger effect = lower value 0.982
active: locus YOL006C, strain TOP1, stronger effect = lower value 0.629

O=C(c1ccccc1)c1cc(Cl)ccc1NC(=S)Nc1ccc(F)cc1
inactive: [3] 0.984 | [4] 0.992 | [5] 0.99 | [6] 0.987 | [7] 0.998 | [8] 0.996 | [9] 0.994 | [1] 0.996 | [10] 0.985 | [11] 0.992 | [12] 0.968 | [13] 0.994 | [14] 0.994 | [15] 0.993 | [16] 0.982 | [17] 0.95 | [18] 0.977 | [19] 0.986 | [20] 0.987 | [21] 0.988 | [22] 0.945 | [23] 0.991 | [24] 0.967 | [25] 1.02 | [26] 0.989 | [2] 0.97 | [27] 0.997 | [28] 1.12 | [29] 0.988 | [30] 0.994 | [31] 0.988 | [32] 0.947 | [33] 0.962 | [34] 0.988 | [35] 0.937 | [36] 1.05 | [37] 0.99 | [38] 0.968 | [39] 0.971 | [40] 0.991 | [41] 1 | [43] 0.983 | [44] 0.974 | [45] 0.978 | [46] 0.995 | [47] 0.977 | [48] 0.976 | [49] 0.992 | [50] 0.983 | [51] 0.992 | [52] 1.02 | [53] 0.992 | [54] 0.987 | [55] 0.968 | [56] 0.999 | [57] 0.969 | [58] 0.973 | [59] 1.05 | [60] 0.994 | [61] 0.993 | [62] 0.969 | [63] 0.988 | [64] 0.993 | [65] 0.985 | [66] 0.99 | [67] 0.997 | [68] 0.963 | [69] 0.995 | [70] 0.991
active: [42] 0.858

CCOC(=O)/C(=N/Nc1c(Cl)cccc1Cl)c1csc(N)n1
inactive: [3] 0.968 | [4] 0.982 | [5] 0.973 | [6] 0.972 | [7] 0.984 | [8] 0.98 | [9] 0.975 | [1] 0.986 | [10] 0.97 | [11] 0.971 | [12] 0.89 | [13] 0.973 | [14] 0.996 | [15] 0.973 | [16] 0.864 | [17] 0.906 | [18] 0.868 | [19] 0.959 | [20] 0.966 | [21] 0.97 | [22] 0.971 | [23] 0.968 | [24] 0.884 | [25] 0.933 | [26] 0.834 | [27] 0.837 | [28] 0.973 | [29] 0.994 | [30] 0.968 | [31] 0.873 | [32] 0.995 | [33] 0.864 | [34] 0.976 | [35] 0.868 | [36] 0.906 | [37] 0.986 | [38] 0.892 | [39] 0.918 | [40] 0.976 | [41] 0.921 | [43] 0.913 | [44] 0.864 | [45] 0.889 | [46] 0.976 | [47] 0.925 | [48] 0.975 | [49] 0.968 | [50] 0.904 | [51] 0.969 | [52] 0.91 | [53] 0.947 | [54] 0.969 | [55] 0.898 | [56] 0.978 | [57] 0.893 | [58] 0.906 | [59] 0.975 | [60] 0.864 | [61] 0.975 | [62] 0.852 | [63] 0.858 | locus YPL204W, strain HRR25, stronger effect = lower value 0.805 | [64] 0.973 | [66] 0.976 | [67] 0.966 | [68] 0.947 | [69] 0.97 | [70] 0.963
active: [2] 0.69 | [42] 0.801 | [65] 0.859

Source: PubChem BioAssay AID1159580 (chemical genetic matrix, 2015)
